Data on 40 compounds can be found in PubChem BioAssay.

Unmarked numbers belong to inactive results. No rule for the calls is given here.

The target in the assay is Pantothenate synthetase (Mycobacterium tuberculosis (strain ATCC 25618 / H37Rv)) (UniProt P9WIL5). In words: Recombinant Mtb pantothenate synthetase (PanC) inhibitors, coupled enzyme, confirmatory (AID 375).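 Also: 0% = full reaction with vehicle and 100% = no enzyme background.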 Particulars: coupled enzyme assay; at 10 µM, stronger effect = higher value.
Sequence of Pantothenate synthetase (Mycobacterium tuberculosis (strain ATCC 25618 / H37Rv)) (P9WIL5 whole entry, looked up): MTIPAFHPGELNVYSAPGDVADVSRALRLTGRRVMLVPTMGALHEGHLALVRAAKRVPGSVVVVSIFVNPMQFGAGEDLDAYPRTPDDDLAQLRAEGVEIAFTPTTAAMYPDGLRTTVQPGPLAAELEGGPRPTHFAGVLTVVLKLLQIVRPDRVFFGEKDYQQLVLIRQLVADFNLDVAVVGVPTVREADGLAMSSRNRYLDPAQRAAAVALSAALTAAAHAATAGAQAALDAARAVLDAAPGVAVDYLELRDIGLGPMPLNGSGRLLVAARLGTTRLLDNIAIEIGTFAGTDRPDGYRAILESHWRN
On to `CCOC(=O)CSc1nnc(Cn2c(=O)sc3ccccc32)n1C`, for which the inhibition was 0%. To `CN(C)C(=O)CN(c1ccc(F)c(Cl)c1)S(C)(=O)=O` belongs 5%; to `CCOC(=O)c1c(C)oc2c1c(C(c1ccncc1)N1CCOCC1)c(O)c1ccccc12` (stereo not given), 0%. To `O=C(CSc1nc2ccccc2c(=O)n1Cc1ccco1)NCc1ccccc1` belongs 2%; to `Cc1ccc(S(=O)(=O)Cc2ccc(C(=O)N3CCN(Cc4ccccc4)CC3)o2)cc1`, 3%. On to `O=C(O)C1C2CCC(C2)C1C(=O)NCCCn1ccnc1` (stereo not given), for which the inhibition was 12%. For the compound `CN(Cc1ccccc1)S(=O)(=O)c1ccc(S(=O)(=O)N2CCN(CCC#N)CC2)cc1`, the inhibition was 0%. In the case of `CC(=O)Nc1sc2c(c1C#N)CCCCC2`, the inhibition was 7%.

Take `Cc1ccc(CCNC(=O)C2CCCN2S(=O)(=O)c2ccc3c(c2)CCC(=O)N3)cc1` (stereo not given): the inhibition was 6%.

Consider `Cn1cccc1-c1nc2ccc(NC(=O)c3ccco3)cc2[nH]1`, for which the inhibition is 6%.

With `COC(=O)C1=C(C)C(c2cccs2)NC(=O)N1C` (stereo not given), the inhibition was 0%. To `CCCS(=O)(=O)N1CCN(C(=O)c2cccnc2)CC1` belongs 0%; to `Cc1cc(Nc2ccc(N3CCC(C)CC3)cc2)n2ncnc2n1`, 0%; to `O=c1c2ccccc2c(C=Nc2ccc(Cl)cn2)c(O)n1-c1cc(Cl)ccc1N1CCOCC1`, 4%. With `COc1cccc(N2CCN(c3ncnc4c3[nH]c3ccc(F)cc34)CC2C)c1` (stereo not given) the figure was 0%; with `C=CCN(CC=C)C(=O)Nc1cc(Cl)ccc1OC`, 0%; with `CCOC(=O)n1c(=O)oc2cc(S(=O)(=O)N3CCCCC3)ccc21`, 7%. For the compound `COC(=O)CSc1nc2sc3c(c2c(=O)n1C1CCCCC1)CCN(C)C3`, the inhibition was 0%. With `CC(C)n1c(=NC(=O)c2ccco2)c(C#N)cc2c(=O)n3ccccc3cc21` the figure was 0%; with `CCOc1ccc(C(=O)N(Cc2ccc(N(C)C)cc2)C2CCS(=O)(=O)C2)cc1` (stereo not given), 0%; with `Cc1cc(=O)oc2cc(Oc3ncccn3)ccc12`, 6%. With `CC(=O)Nc1ccc(S(=O)(=O)n2nc(C)cc2C)cc1` the figure was 0%; with `COC(=O)c1ccc(CSc2nnc(-c3ccncc3)o2)o1`, 0%; with `Nc1ccc(C(=O)OCCCc2nc3ccccc3[nH]2)cc1`, 3%. To `O=C(c1ncn[nH]1)N1CCN(c2nc(-c3ccccc3)cs2)CC1` belongs 5%; to `COc1ccc(Cl)cc1NC(=O)COc1cccc(-n2cnnn2)c1`, 0%. As to `Cc1c(C(=O)OC2CCC(C)CC2)[nH]c2c1C(=O)CCC2` (stereo not given), the inhibition was 2%. On to `CCCc1nnc2n1N=C(c1ccc(OC)c(OC)c1)CS2`, for which the inhibition is 0%. To `CCC1c2ccc(C)n2CCN1C(=O)Nc1ccccc1OC` (stereo not given) belongs 9%; to `O=C1CN(C(=O)COC(=O)C23CC4CC(CC(O)(C4)C2)C3)c2ccccc2N1`, 19%; to `CC(C)(C)c1cc(NC(=O)c2cc(F)c(F)c(F)c2F)no1`, 0%.

For the compound `Cc1cccc(C(=O)N2CCN(C(=O)c3cccc(C)c3)C(C)C2)c1` (stereo not given), the inhibition was 0%. To `O=C(O)CCCc1nc(-c2ccccc2)no1` belongs 0%; to `COc1ccccc1C1/C(=C(\O)c2c(C)nc3c(C)cccn23)C(=O)C(=O)N1CCCN(C)C` (stereo not given), 0%. With `CCC(C)NC(=O)c1cc(-c2ccc(OC)cc2)on1` (stereo not given), the inhibition is 0%. To `COc1cccc(NC(=O)CN2CCN(c3ccccc3F)CC2)c1` belongs 4%; to `CC1(C)SC2[C@H](NC(=O)C(NC(=O)N3CCNC3=O)c3ccccc3)C(=O)N2C1C(=O)O` (stereo not given in full), 0%. With `O=C(CCCN1C(=O)c2ccccc2C1=O)N1CCC(c2ccccc2)C1` (stereo not given) the figure was 4%; with `NC(N)=Nc1nc(CSCC/C(N)=N/S(N)(=O)=O)cs1`, 0%; with `Cc1ccc(C2C(C#N)=C(N)Oc3cc4c(cc32)OCO4)cc1` (stereo not given), 8%.
